The results in this text go back to PubChem BioAssay AID720706 (Broad Institute, 2013).

Each structure is given as a SMILES string. Out of some 350,000 compounds screened, about 5,500 (1.6%) were called active.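 Rule for the calls: active = significant combined selectivity score with lowered wild-type GFP, culture density cut under 30%, mutant RFP and density less affected; inactive = any of these conditions unmet.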 The full list was thinned out, with actives kept by preference.

The test is described as follows: reduced GFP signal of wild-type E. coli, primary screen, bacterial rRNA inhibitor project, GFP/RFP fluorescence, OD600, single point (AID 720706). Particulars: E. coli WT GFP vs humanized-ribosome RFP mutants, 24 h; GFP signal change (wild-type ribosome): stronger effect = lower value, DMSO median 0, no signal -100; OD600 change: measured here: OD600 growth, DMSO median 0, no signal -100; RFP signal change: measured here: RFP humanized mutant strains, DMSO median 0, no signal -100, concentration not given here.
For the molecule `COc1ccc2c3c(n(C)c2c1)[C@@H](CO)NCC31CN(S(=O)(=O)c2cccc(C)c2)C1`, the GFP signal change (wild-type ribosome) is -1.82% (inactive), the OD600 change is -19.1% and the RFP signal change was 1.9%.

As for `c1ccc(C(=NNc2nc3ccccc3s2)c2ccccn2)cc1`, the GFP signal change (wild-type ribosome) was -3.87% (inactive), the OD600 change stood at -7.96% and the RFP signal change was 1.5%.

On to `Cc1ccc(C(=O)Nc2ccccc2-c2ccccc2)cc1S(=O)(=O)Nc1ccccc1`, for which the GFP signal change (wild-type ribosome) is -14.3% (inactive), the OD600 change was determined as -30.9% and the RFP signal change was -8.24%.

For the molecule `CC(C)NC(=O)Nc1cccc2c1O[C@H](CN(C)Cc1ccccc1)[C@H](C)CN([C@H](C)CO)C2=O`, the GFP signal change (wild-type ribosome) was 3.96% (inactive), the OD600 change is 10.7% and the RFP signal change was -0.787%.

Take `OC[C@@H]1CN(Cc2cccs2)C[C@H](n2cnc3c(NC4CCCC4)ncnc32)O1`: the GFP signal change (wild-type ribosome) was -2.42% (inactive), the OD600 change came out at -4.54% and the RFP signal change is 4.82%.

`c1ccc(COc2nsnc2N2CCOCC2)cc1`: the GFP signal change (wild-type ribosome) is 0.165% (inactive), the OD600 change is -14.3% and the RFP signal change worked out at -6.39%.

As to `COc1ccccc1NC(=O)N1CC(=O)N2[C@@H](CO)[C@H](c3ccc(C#CC4CC4)cc3)[C@@H]2C1`, the GFP signal change (wild-type ribosome) is -2.35% (inactive), the OD600 change is -11.8% and the RFP signal change turned out to be 0.376%.

As for `C[C@H](NC(=O)N(C)C[C@@H]1OCc2ccccc2-c2ccccc2C(=O)N([C@H](C)CO)C[C@@H]1C)c1ccccc1`, the GFP signal change (wild-type ribosome) was -0.824% (inactive), the OD600 change was 6% and the RFP signal change was -2.69%.

As for `CN(C(=O)CN(CCO)CC(=O)N(C)C(C)(C)Cc1ccccc1)C(C)(C)Cc1ccccc1`, the GFP signal change (wild-type ribosome) was -31.9% (inactive), the OD600 change was determined as -35.7% and the RFP signal change was -7.29%.

In the case of `O=C(CSc1nnnn1-c1ccc(O)cc1)c1ccc(F)cc1`, the GFP signal change (wild-type ribosome) is -23.8% (inactive), the OD600 change is -18.1% and the RFP signal change was -2.43%.

On to `CCC(=O)Nc1ccc2c(c1)C(=O)N(C)[C@@H]1CC[C@H](CC(=O)NCCc3ccncc3)O[C@@H]1CO2`, for which the GFP signal change (wild-type ribosome) is 2.16% (inactive), the OD600 change was 15.1% and the RFP signal change was -1.34%.

As to `O=C(CCC(=O)c1cccs1)Nc1nc2ccccc2s1`, the GFP signal change (wild-type ribosome) is -21.4% (active), the OD600 change was -16.4% and the RFP signal change was determined as -0.615%.

Regarding `Cc1noc(C)c1S(=O)(=O)N(C)C[C@@H]1OCCCC[C@H](C)Oc2ccc(NC(=O)CCC(F)(F)F)cc2C(=O)N([C@H](C)CO)C[C@H]1C`, the GFP signal change (wild-type ribosome) was -0.425% (inactive), the OD600 change was 1.3% and the RFP signal change amounted to 2.1%.

Take `Cc1ccc(C(=O)NCC(=O)OCC(=O)Nc2cccc(S(=O)(=O)N3CCCC3)c2)cc1C`: the GFP signal change (wild-type ribosome) is -20.9% (active), the OD600 change was -2.78% and the RFP signal change is -2.48%.

In the case of `COc1ccc(-c2cnc3c(c2)C(=O)N([C@H](C)CO)C[C@@H](C)[C@H](CN(C)C(=O)Cc2ccncc2)O3)cc1`, the GFP signal change (wild-type ribosome) was -1.52% (inactive), the OD600 change was 2.2% and the RFP signal change is -0.471%.

Consider `CCOC(=O)C1=C(c2ccccc2)NC(=S)NC1c1ccc(Cl)cc1` (stereo unspecified), for which the GFP signal change (wild-type ribosome) was -8.35% (inactive), the OD600 change came out at -7.99% and the RFP signal change is -0.819%.

For the molecule `CCCC#Cc1ccc([C@H]2[C@H]3CN(C(=O)Nc4cc(F)ccc4F)CC(=O)N3[C@H]2CO)cc1`, the GFP signal change (wild-type ribosome) is -18.4% (inactive), the OD600 change was -50.2% and the RFP signal change was 11.1%.

For the molecule `CC(=O)/C(=N\Nc1ccc(Cl)cc1Cl)Sc1cccc2cccnc12`, the GFP signal change (wild-type ribosome) is -8.55% (inactive), the OD600 change is -0.275% and the RFP signal change was -1.79%.

As to `COc1ccc(-c2csc(Nc3cccc(C)n3)n2)cc1OC`, the GFP signal change (wild-type ribosome) is -3.87% (inactive), the OD600 change is -21.5% and the RFP signal change amounted to 23%.

On to `CC(=O)NC[C@@H]1[C@@H](c2ccccc2)[C@@H](CO)N1C(=O)Cc1cccnc1`, for which the GFP signal change (wild-type ribosome) is 1.93% (inactive), the OD600 change worked out at 9.5% and the RFP signal change was -2.5%.

For the molecule `Cc1ccc2sc(NNC(=O)c3ccc4c(c3)OCCO4)nc2c1C`, the GFP signal change (wild-type ribosome) was -7.09% (inactive), the OD600 change turned out to be -13.5% and the RFP signal change turned out to be 7.46%.

With `N#C[C@H]1[C@H](c2ccccc2-c2ccc(F)cc2)[C@H](CO)N1C(=O)Cc1ccncc1`, the GFP signal change (wild-type ribosome) was -3.78% (inactive), the OD600 change is 7.17% and the RFP signal change was -0.986%.

Regarding `C[C@@H]1CN([C@@H](C)CO)S(=O)(=O)c2ccc(/C=C/c3ccccc3)cc2O[C@@H]1CN(C)C(=O)Nc1cc(F)ccc1F`, the GFP signal change (wild-type ribosome) was -1.81% (inactive), the OD600 change is 7.09% and the RFP signal change worked out at -0.095%.

For the molecule `COc1ccc(S(=O)(=O)Nc2ccc3cn[nH]c3c2)cc1[N+](=O)[O-]`, the GFP signal change (wild-type ribosome) is 3.58% (inactive), the OD600 change worked out at 9.25% and the RFP signal change is -2.09%.

In the case of `COCCCNc1ccn2nc(-c3ccc(CC(C)C)cc3)cc2n1`, the GFP signal change (wild-type ribosome) was -26.9% (inactive), the OD600 change is -34.5% and the RFP signal change is 0.31%.

In the case of `COc1cccc(-c2ccc([C@H]3[C@H](CO)N4CCCCN(S(=O)(=O)c5cccs5)C[C@@H]34)cc2)c1`, the GFP signal change (wild-type ribosome) is -0.886% (inactive), the OD600 change was determined as -0.41% and the RFP signal change is 0.565%.

Turning to `O=C1C(Sc2cccc(F)c2)=C[C@@]2(O)CC[C@@H](O)[C@]1(Sc1cccc(F)c1)[C@H]2O`, the GFP signal change (wild-type ribosome) is -37% (active), the OD600 change is -28.5% and the RFP signal change is -4.19%.

Turning to `COc1ccc(S(=O)(=O)Nc2ccc3c(c2)C(=O)N([C@H](C)CO)C[C@H](C)[C@H](CN(C)S(=O)(=O)c2ccc(Cl)cc2)O3)cc1`, the GFP signal change (wild-type ribosome) was -0.9% (inactive), the OD600 change worked out at -8.14% and the RFP signal change is 4.68%.

Take `CC(/C=N/NC(=O)c1cc(-c2ccc3ccccc3c2)n[nH]1)=C\c1ccco1`: the GFP signal change (wild-type ribosome) is -18.4% (active), the OD600 change is -4.31% and the RFP signal change is 6.39%.

In the case of `C[C@@H]1CN([C@H](C)CO)C(=O)c2cc(C#CC3CC3)cnc2O[C@H]1CN(C)C(=O)CC1CC1`, the GFP signal change (wild-type ribosome) was 0.803% (inactive), the OD600 change was 4.53% and the RFP signal change was -4.43%.

For the molecule `COc1cccc(Nc2nc(N)c([N+](=O)[O-])c(NCc3ccco3)n2)c1`, the GFP signal change (wild-type ribosome) was -45.5% (active), the OD600 change was -19.5% and the RFP signal change was determined as -12.3%.

With `Cc1c(/C=N\NC(=O)c2cc3ccccc3o2)c2ccccc2n1C`, the GFP signal change (wild-type ribosome) is -23.4% (active), the OD600 change was -4.47% and the RFP signal change is 6.38%.
